# From PubChem BioAssay (NCATS)
# Inconclusive results are not listed. Values without a mark were called inactive. Calls come from the whole dose curve; as a rule, active = well fitted inhibition curve with a large enough effect; inconclusive = small, poorly fitted or top-dose-only effect; inactive = no such curve, though single readings can be large or run the other way.
# Target: Cytochrome P450 3A4 (Homo sapiens) (UniProt P08684)
# Test: qHTS Assay for Inhibitors and Substrates of Cytochrome P450 3A4 (AID 884); note: nearly all actives have a fitted effect of over 50% in size
# Conditions: recombinant CYP3A4, Luciferin-PPXE luminescence; series mostly up to 57.1 µM; activity change, negative = inhibition: at the top concentration
# Procedure, shortened: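 20 nM human CYP3A4 with 25 uM Luciferin-PPXE (at KM) in 200 mM KPO4, preincubated 10 min with compound; NADPH regeneration started a 60 min RT reaction. Luciferin detected by luminescence, normalized to 57 uM ketoconazole as full inhibition.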
# % is set by controls: 0 for no effect and ±100 for the full control effect.
# Cytochrome P450 3A4 (Homo sapiens), sequence (P08684 whole entry, looked up): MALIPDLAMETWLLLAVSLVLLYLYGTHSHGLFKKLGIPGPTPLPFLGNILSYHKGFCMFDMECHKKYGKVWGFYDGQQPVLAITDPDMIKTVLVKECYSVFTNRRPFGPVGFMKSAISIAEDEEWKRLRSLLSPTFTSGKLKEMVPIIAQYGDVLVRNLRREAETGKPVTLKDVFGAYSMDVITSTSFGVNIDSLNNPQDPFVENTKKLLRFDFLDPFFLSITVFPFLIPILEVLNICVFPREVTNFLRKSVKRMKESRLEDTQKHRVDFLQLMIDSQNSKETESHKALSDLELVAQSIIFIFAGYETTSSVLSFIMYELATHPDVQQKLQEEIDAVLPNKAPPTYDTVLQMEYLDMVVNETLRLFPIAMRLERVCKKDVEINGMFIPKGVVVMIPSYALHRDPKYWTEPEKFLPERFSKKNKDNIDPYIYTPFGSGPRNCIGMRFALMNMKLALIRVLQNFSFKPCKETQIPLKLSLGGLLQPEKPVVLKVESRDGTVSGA
row,SMILES,"activity change, negative = inhibition [%]"
1,NC(=O)c1cc[n+](CC2=C(C(=O)O)N3C(=O)C(NC(=O)C(c4ccccc4)S(=O)(=O)[O-])C3SC2)cc1 (centres undefined),-26.6
2,Nc1ncnc2c1nc(Br)n2C1OC(CO)C(O)C1O (centres undefined),-10.9
3,COc1ccc2c(=O)ccoc2c1,-12.7
4,C=CCCCCCCCCCCCC(O)CC(O)COC(C)=O (centres undefined) (tested in a mixture with another compound),-0.196
5,COc1cc2ccc(=O)oc2c(OC)c1OC,-20.7
6,CC1/C=C/C=C/C=C/C=C/C=C/C=C/C=C/C(OC2OC(C)C(O)C(N)C2O)CC2O[C@@](O)(CC(O)CC(O)C(O)CCC(O)CC(O)CC(=O)OC(C)[C@H](C)C1O)CC(O)C2C(=O)O (some centres undefined),-24.7
7,NC(=O)c1ccc[n+]([C@@H]2OC(COP(=O)([O-])OP(=O)(O)OCC3OC(n4cnc5c(N)ncnc54)C(O)C3O)C(O)C2O)c1 (some centres undefined),-3.03
8,O=C1C=CC2=C3c4cc(O)c(O)cc4C[C@]3(O)COC2=C1,-25
9,CC(=O)OC(C)(C)C1Cc2cc3ccc(=O)oc3cc2O1 (centres undefined),-7.26
